{"source": "the supplement of paper PMC13380429", "data": [{"tested_on": "Vero E6 infected with SARS-CoV-2", "assay": "inhibition of SARS-CoV-2 cytopathic effect; higher = more antiviral protection, active = above 15", "settings": "10000 nM; 48 h", "values": [{"smiles": "CCOC(=O)C(=O)Nc1cccc(OC)c1C(N)=O", "inhibition of SARS-CoV-2 cytopathic effect": "-0.82% (inactive)"}, {"smiles": "CN(C)C(=O)Oc1ccc[n+](C)c1", "note": "[mestinon]", "inhibition of SARS-CoV-2 cytopathic effect": "-1.86% (inactive)"}, {"smiles": "CC(C[N+](C)(C)C)OC(N)=O", "note": "(centres undefined) [bethanechol]", "inhibition of SARS-CoV-2 cytopathic effect": "-6.25% (inactive)"}, {"smiles": "CC(=O)O[C@]1(C(C)=O)CC[C@H]2[C@@H]3C[C@H](C)C4=CC(=O)CC[C@]4(C)[C@H]3CC[C@@]21C", "note": "[medroxyprogesterone-acetate]", "inhibition of SARS-CoV-2 cytopathic effect": "6.49% (inactive)"}, {"smiles": "CNC(=O)[C@@H](NC(=O)[C@H](CC(C)C)[C@H](O)C(=O)NO)C(C)(C)C", "note": "[marimastat]", "inhibition of SARS-CoV-2 cytopathic effect": "-13.7% (inactive)"}, {"smiles": "O=S(=O)(F)Cc1ccccc1", "note": "[phenylmethylsulfonyl-fluoride]", "inhibition of SARS-CoV-2 cytopathic effect": "1.71% (inactive)"}, {"smiles": "Cc1ccc(S(=O)(=O)n2c(N)nc3ccccc32)cc1", "inhibition of SARS-CoV-2 cytopathic effect": "-0.17% (inactive)"}, {"smiles": "CC(C)Oc1ccc(-c2nc(-c3cccc4c3CC[C@@H]4NCCO)no2)cc1C#N", "note": "[ozanimod]", "inhibition of SARS-CoV-2 cytopathic effect": "59.2% (active)"}, {"smiles": "O=C(O)c1c(Sc2ccccc2)c2cc(Cl)ccc2n1Cc1ccc(Cl)cc1", "inhibition of SARS-CoV-2 cytopathic effect": "1.7% (inactive)"}, {"smiles": "Cc1nc(Nc2ncc(C(=O)Nc3c(C)cccc3Cl)s2)cc(N2CCN(CCO)CC2)n1", "note": "[dasatinib]", "inhibition of SARS-CoV-2 cytopathic effect": "-11.6% (inactive)"}, {"smiles": "CCCN1CCN(c2ccc(C(=O)NC3(C(=O)NCC#N)CCCCC3)cc2)CC1", "note": "[balicatib]", "inhibition of SARS-CoV-2 cytopathic effect": "10.8% (inactive)"}, {"smiles": "CNC(C)(C)Cc1ccccc1", "note": "[mephentermine]", "inhibition of SARS-CoV-2 cytopathic effect": "2.65% (inactive)"}, {"smiles": "C#C[C@]1(O)CC[C@H]2[C@@H]3CCC4=C(CCC(=O)C4)[C@H]3CC[C@@]21C", "note": "[noretynodrel]", "inhibition of SARS-CoV-2 cytopathic effect": "0.57% (inactive)"}, {"smiles": "CC(C)(C)C[C@@H]1N[C@@H](C(=O)N[C@H]2CC[C@H](O)CC2)[C@H](c2cccc(Cl)c2F)[C@]12C(=O)Nc1cc(Cl)ccc12", "inhibition of SARS-CoV-2 cytopathic effect": "2.37% (inactive)"}, {"smiles": "NCCCC[C@H](NC(=O)[C@@H](Cc1cc(Br)c(O)c(Br)c1)NC(=O)N1CCC(N2Cc3ccccc3NC2=O)CC1)C(=O)N1CCN(c2ccncc2)CC1", "inhibition of SARS-CoV-2 cytopathic effect": "0.72% (inactive)"}, {"smiles": "CC(C)NC(=O)c1ccc(C#Cc2ccncc2)cn1", "inhibition of SARS-CoV-2 cytopathic effect": "13.2% (inactive)"}, {"smiles": "O=C(Nc1ccc(N2CCC(C(=O)N3CCOCC3)CC2)cc1)c1cnc(Oc2ccccc2)nc1", "inhibition of SARS-CoV-2 cytopathic effect": "-0.78% (inactive)"}, {"smiles": "O=C(NN1C(=O)[C@@H]2[C@@H]3C=C[C@@H]([C@H]4C[C@@H]34)[C@@H]2C1=O)c1ccc(C(F)(F)F)cc1", "note": "[tecovirimat]", "inhibition of SARS-CoV-2 cytopathic effect": "-0.46% (inactive)"}, {"smiles": "O=c1ccc2ccc(OCCCCN3CCN(c4cccc5sccc45)CC3)cc2[nH]1", "note": "[brexpiprazole]", "inhibition of SARS-CoV-2 cytopathic effect": "-8.91% (inactive)"}, {"smiles": "Cc1ccc(-n2nc(C(C)(C)C)cc2NC(=O)Nc2ccc(OCCN3CCOCC3)c3ccccc23)cc1", "note": "[doramapimod]", "inhibition of SARS-CoV-2 cytopathic effect": "8.03% (inactive)"}, {"smiles": "NCCNCCNCCN", "note": "[trientine]", "inhibition of SARS-CoV-2 cytopathic effect": "-1.84% (inactive)"}, {"smiles": "CCC1(C)CC(=O)NC1=O", "note": "(centres undefined) [ethosuximide]", "inhibition of SARS-CoV-2 cytopathic effect": "-4.8% (inactive)"}, {"smiles": "O=C(O)CCCCC(CCSCc1ccccc1)SCc1ccccc1", "note": "(centres undefined)", "inhibition of SARS-CoV-2 cytopathic effect": "-0.88% (inactive)"}, {"smiles": "NC1CCN(c2cccc(Cl)n2)CC1", "inhibition of SARS-CoV-2 cytopathic effect": "-3.39% (inactive)"}, {"smiles": "COc1cc(C)[nH]c(=O)c1CNC(=O)c1c(C)n([C@H](C)C2CCOCC2)c2ccccc12", "inhibition of SARS-CoV-2 cytopathic effect": "-4.06% (inactive)"}, {"smiles": "COc1cccc(Nc2c(C(N)=O)cnc3c(C)cc(S(=O)(=O)c4cccc(C(=O)N(C)C)c4)cc23)c1", "inhibition of SARS-CoV-2 cytopathic effect": "0.48% (inactive)"}, {"smiles": "O=C(O)CNC(=O)c1c(O)c2ccccc2n(Cc2ccccc2)c1=O", "inhibition of SARS-CoV-2 cytopathic effect": "-1.13% (inactive)"}, {"smiles": "C/C=C(/C(=C/C)c1ccc(O)cc1)c1ccc(O)cc1", "note": "[dienestrol]", "inhibition of SARS-CoV-2 cytopathic effect": "1.6% (inactive)"}, {"smiles": "COC(=O)C1=C(C)NC(C)=C(C(=O)OC)C1c1ccccc1[N+](=O)[O-]", "note": "[nifedipine]", "inhibition of SARS-CoV-2 cytopathic effect": "4.43% (inactive)"}, {"smiles": "N=C(N)c1ccc(-c2ccc(-c3ccc(C(=N)N)cc3)o2)cc1", "note": "[furamidine]", "inhibition of SARS-CoV-2 cytopathic effect": "2.72% (inactive)"}, {"smiles": "Cc1cccc(C(=O)NCN2CCN(c3ccccc3C#N)CC2)c1", "inhibition of SARS-CoV-2 cytopathic effect": "0.79% (inactive)"}, {"smiles": "CCCCCCN(CCCCCC)C(=O)Cc1c(-c2ccc(F)cc2)[nH]c2ccccc12", "inhibition of SARS-CoV-2 cytopathic effect": "-4.49% (inactive)"}, {"smiles": "N[C@H]1C(O)O[C@H](CO)[C@@H](O)[C@@H]1O", "note": "(mixture of isomers) [glucosamine]", "inhibition of SARS-CoV-2 cytopathic effect": "1.42% (inactive)"}, {"smiles": "CC(C)Nc1nc2cc(Cl)c(Cl)cc2n1[C@H]1O[C@@H](CO)[C@H](O)[C@@H]1O", "note": "[maribavir]", "inhibition of SARS-CoV-2 cytopathic effect": "-2.15% (inactive)"}, {"smiles": "CC[C@H]1[C@@H](O)[C@@H]2[C@H](CC[C@]3(C)[C@@H]([C@H](C)CCOS(=O)(=O)O)CC[C@@H]23)[C@@]2(C)CC[C@@H](O)C[C@@H]12", "inhibition of SARS-CoV-2 cytopathic effect": "1.9% (inactive)"}, {"smiles": "CCCCCCCCCCCC(=O)N(CCO)CCO", "note": "[lauric-diethanolamide]", "inhibition of SARS-CoV-2 cytopathic effect": "-2.1% (inactive)"}, {"smiles": "CC(Oc1ccc(O)cc1)(P(=O)(O)O)P(=O)(O)O", "inhibition of SARS-CoV-2 cytopathic effect": "-1.37% (inactive)"}, {"smiles": "NC(=O)C1=CN([C@@H]2O[C@H](COP(=O)(O)OP(=O)(O)OC[C@H]3O[C@@H](n4cnc5c(N)ncnc54)[C@H](O)[C@@H]3O)[C@@H](O)[C@H]2O)C=CC1", "note": "[coenzyme-I]", "inhibition of SARS-CoV-2 cytopathic effect": "1.66% (inactive)"}, {"smiles": "NC(=O)c1[nH]cnc1O", "inhibition of SARS-CoV-2 cytopathic effect": "3.24% (inactive)"}]}]}
